# Data: PubChem BioAssay AID1415 (NMMLSC, 2008)
# The campaign covered roughly 220,000 compounds. About 710 (0.32%) were called active. Cut-off read from the data, not from the text of the source: active = binding response below about 49% or above about 150%; inactive = in between. Only a selection was taken, and actives are over-represented in it overall.
# Target: Guanine nucleotide-binding protein G(o) subunit alpha (Homo sapiens) (UniProt P09471)
# Assay: RGS4-Galphao interaction inhibitors and enhancers – biochemical, multiplexed bead flow cytometry, primary screen (AID 1415);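 note: fluorescent Galphao activated with aluminum fluoride binding bead-coupled RGS4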
# Details: at 10 µM, actives lie on both sides
# Chain of Guanine nucleotide-binding protein G(o) subunit alpha (Homo sapiens) (P09471 whole entry, looked up): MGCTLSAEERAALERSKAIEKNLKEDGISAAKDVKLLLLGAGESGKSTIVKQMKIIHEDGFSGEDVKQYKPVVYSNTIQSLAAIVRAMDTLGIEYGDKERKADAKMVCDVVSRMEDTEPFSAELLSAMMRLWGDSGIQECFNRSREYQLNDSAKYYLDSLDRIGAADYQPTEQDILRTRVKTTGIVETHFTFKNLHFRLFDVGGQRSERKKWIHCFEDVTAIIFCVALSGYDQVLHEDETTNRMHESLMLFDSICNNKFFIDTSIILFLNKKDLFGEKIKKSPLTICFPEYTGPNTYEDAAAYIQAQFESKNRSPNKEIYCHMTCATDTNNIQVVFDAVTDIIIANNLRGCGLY
row,SMILES,binding response (% of control)
1,CCCn1nnnc1NC(=O)COc1ccc(Cl)cc1C,22.6% (active)
2,CC1CCN(C(=S)NC2CC3CCC2C3)CC1 (stereo not given),107% (inactive)
3,COc1ccc(CC(=O)n2nc(-c3cccnc3)nc2N)cc1,96.8% (inactive)
4,CC(=O)NC1C(OCc2ccccc2)OC(COC(C)=O)C(OC(C)=O)C1OC(C)=O (stereo not given),101% (inactive)
5,Clc1ccc(C2CC(c3cccs3)n3ncnc3N2)cc1Cl (stereo not given),97.8% (inactive)
6,CC(C)=CCC/C(C)=C/C(=O)O,92.6% (inactive)
7,COc1ccccc1CCNC(=O)c1cnccn1,97.6% (inactive)
8,COc1cc(/C=C/C(=O)N2c3ccccc3Sc3ccc(C(F)(F)F)cc32)cc(OC)c1OC,103% (inactive)
9,O=C(NCc1ccc2c(c1)OCO2)C12CC3CC(CC(C3)C1)C2,98.9% (inactive)
10,C#CCOCCOCCOCCNc1nc(N2CCN(C(=O)[C@H](C(C)C)n3cc(CCO)nn3)CC2)nc(N2CCN(C(=O)[C@H]([C@@H](C)CC)n3cc(CCCN=C(N)N)nn3)CC2)n1,101% (inactive)
11,CN1CCN(S(=O)(=O)c2ccc(N3CCN(S(=O)(=O)c4cccs4)CC3)nc2)CC1,101% (inactive)
12,Cc1ccc(OCC(=O)Nc2nnc(-c3ccco3)s2)cc1,102% (inactive)
13,O=C(CCc1ccccc1)NNC(=O)c1ccc(Br)cc1,109% (inactive)
14,CCCSc1nc(NCc2ccco2)c2c3c(sc2n1)COC(C)(CC)C3 (stereo not given),104% (inactive)
15,O=C(Nc1ccc(F)cc1)C1CCN(C(=O)c2ccc([N+](=O)[O-])cc2)CC1,99.8% (inactive)
16,O=C(CSc1ccc2nnc(-c3ccccc3)n2n1)N1CCCc2ccccc21,156% [activator] (active)
17,COC(=O)[C@H]1Cc2cnoc2C[C@]1(C)C(=O)O,101% (inactive)
18,O=C(O)CCCCCNc1ncnc2ccc(Br)cc12,98% (inactive)
19,C=CCC1(CC=C)CCCN1C(=O)CC1C(=O)NCCN1Cc1ccccc1OC (stereo not given),102% (inactive)
20,Cc1ccc(S(=O)(=O)NCC(=O)OCC(=O)N2CCc3ccccc32)cc1,204% [activator] (active)
21,O=C(CN(C(=O)c1csnn1)c1cccc(F)c1)NCc1ccc(F)cc1,97.4% (inactive)
22,Cn1c(CC2Sc3ccccc3NC2=O)nnc1SCC(=O)c1ccc(Cl)cc1 (stereo not given),88.2% (inactive)
23,CC(=O)Nc1nc(N(C)C)nc(N(C)C)n1,14.5% (active)
24,CCc1n[nH]c(=S)n1/N=C/c1c[nH]c2ccc(Br)cc12,103% (inactive)
25,COC(=O)c1ccc(CN2CCN(CCCc3ccccc3)C(CCO)C2)cc1 (stereo not given),91.5% (inactive)
26,Cc1cc(NC(=O)OC(C)C)ccc1-c1ccc(NC(=O)OC(C)C)cc1C,96.1% (inactive)
27,CCN(CC)c1ccc(S(=O)(=O)N2CCOCC2)cc1NC(=O)CSc1cccc[n+]1[O-],91.7% (inactive)
28,Cn1cc(C(=O)NCc2ccccc2F)cn1,101% (inactive)
29,C#CCO[C@@H]1C[C@H](n2cnc3c(=O)[nH]c(NC(=O)C(C)C)nc32)O[C@@H]1CO,81.4% (inactive)
30,COc1ccc(Cl)cc1C(=O)NNC(=O)c1nc2nc(C)cc(C)n2n1,103% (inactive)
